The panel holds about 83,000 compounds, 20% with a hit somewhere; the sample as a whole holds those more often.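 Testing used 96-well plates and a 48-hour single-concentration exposure. Example: -40 means 40% of the starting cells died.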 Calls of active or inactive are those of the source. Rule for the calls: active = growth percent below 10; inactive = the rest.

The test system of this assay is MDA-MB-468 breast. Kind of assay: NCI-60 one-dose screen, 48 h (100 = growth as untreated, 0 = no growth, -100 = all killed). The following applies: 10 µM unless noted.
Take `COc1cc(CNC(=O)C[C@H](C)CCC=C(C)C)ccc1OCc1cn(-c2ccc(Br)cc2)nn1`: the growth was 46.7% (inactive).
`Cc1cccc(C)c1Nc1nnc(-c2c[nH]c3ccccc23)o1`: the growth is 93.2% (inactive).
Consider `COc1cc(CNC(=O)C[C@H](C)CCC=C(C)C)ccc1OCc1cn(-c2ccc(Cl)c(Cl)c2)nn1`, for which the growth was 55% (inactive).
Take `Cc1ccc(C(C)C)cc1Oc1cccc(-c2c(-c3ccc(C(F)(F)F)cc3)ncn2C2CCNCC2)n1`: the growth is -90.3% (active).
For `COc1cc(CNC(=O)C[C@H](C)CCC=C(C)C)ccc1OCc1cn(-c2cccc(C(F)(F)F)c2)nn1`, the growth was 64.9% (inactive).
The result for `Cc1ccc(Nc2nnc(-c3c[nH]c4ccccc34)o2)c(C)c1` reads -17% (active); that for `CC1=C(C)C(=O)C(N2CCSCC2)=CC1=O`, 60.4% (inactive); that for `COc1ccc(C(=O)c2cc(C(C)=O)c3c(C)cc(C)cn23)cc1`, 59.6% (inactive).
For the molecule `O=C(c1ccc(O)cc1)C1[C@H](c2ccccc2Br)[C@@H](c2ccccc2)NC12C(=O)Nc1ccccc12` (stereo partly drawn), the growth is -36.1% (active).
Next, `C=CCSc1nnc(-c2ccc(-c3nc4ccccc4[nH]3)cc2)o1`: 69.3% (inactive); `COc1cc(/C=C/C(=O)c2cnn(-c3cc(=O)[nH]c4ccc(C)cc34)c2C)cc(OC)c1OC`: -77.3% (active); `COc1cc(-c2ccc3ncnc(N4CCc5ccc(Cl)cc54)c3c2)cnc1Cl`: -16.8% (active).
Turning to `COc1ccc(NC(=O)Cn2c(/C=C/c3cccc(OC)c3)nc3ccccc3c2=O)cc1`, the growth was 71.4% (inactive).
On to `CC[C@]12C=CCN3CC[C@]4(C(=C(C(=O)OC)C1)Nc1cc(OC)c([C@@H]5[C@H]6O[C@H]6[C@@]6(CC)CC(C(=O)OC)=C7Nc8cc(O)ccc8[C@@]78CCN5[C@@H]68)cc14)[C@@H]32`, for which the growth was -48.9% (active).
As for `COc1ccc2nc(NC(=O)c3ccc(N(C)C)cc3)sc2c1`, the growth was 41.1% (inactive).
Next, `Cc1nc(N)ncc1-c1ccc2ncnc(N3CCc4cc(F)c(Cl)cc43)c2c1`: -22.5% (active).
In the case of `N#Cc1ccc(C(=O)CSc2nc3c(c(Nc4ccc(S(N)(=O)=O)cc4)n2)CCC3)cc1`, the growth is 60.4% (inactive).
With `CN(C(=O)CN1C(=O)/C(=C/c2ccco2)SC1=S)C1CCS(=O)(=O)C1` (stereo not drawn), the growth was 72% (inactive).
Next, `O=C(Nc1ccc(-c2ccc3c(c2)NC(=O)/C3=C\c2ccc[nH]2)cc1)Nc1cccc(Cl)c1`: -55.5% (active); `COC(=O)c1c(C(=O)OC)c2c3ccccc3c3ccccc3n2c1C(=O)C(F)(F)F`: 92% (inactive); `O=C(N/N=C/c1c[nH]c2ccccc12)Nc1ccc(F)c(Cl)c1`: -1.93% (active).
In the case of `O=C(CSc1nnc(-c2ccc(-c3nc4ccc(Cl)cc4[nH]3)cc2)o1)Nc1ccc(Br)cc1`, the growth was 50.8% (inactive).
For `Cn1cc(-c2cc(N)n3nc(-c4c[nH]c5ccc(Cl)cc45)cc3n2)c2cccnc21`, the growth is -93.7% (active).
On to `COc1ccc2c(c1)C(Sc1ccc(Cl)cc1)c1c(nc(N)c(C#N)c1N)O2` (stereo not drawn), for which the growth was 77.9% (inactive).
In the case of `Cc1ccccc1NC(=O)c1cccc(NC(=O)CCl)c1`, the growth was -0.88% (active).
Regarding `Oc1cncc(-c2ccc3ncnc(N4CCc5cc(F)c(Cl)cc54)c3c2)c1`, the growth is 48.2% (inactive).
On to `Nc1nnc(-c2cncc(Br)c2)c(-c2c[nH]c3ccc(Br)cc23)n1`, for which the growth was -4.92% (active).
Consider `C/C(=N/O)c1ccc(NC(=O)CSc2nnc(-c3ccc(-c4nc5ccc(Cl)cc5[nH]4)cc3)o2)cc1`, for which the growth was 64.9% (inactive).
On to `CCCCCCCCc1cccc(CC(=O)Nc2ccc(C)cc2C(=O)O)c1`, for which the growth was 73% [25 µM] (inactive).
For the molecule `Cc1ccc(C(=O)Nc2cc(-n3cnc(F)c3)cc(C(F)(F)F)c2)cc1C#Cc1cnc2cccnn12`, the growth was 81.7% (inactive).
In the case of `CC[C@]12C=CCN3CC[C@@]4(c5ccc(OC)cc5N(C)[C@H]4[C@@](O)(C(=O)OC)[C@@H]1OC(=O)CCCC[P+](c1ccc(F)cc1)(c1ccc(F)cc1)c1ccc(F)cc1)[C@@H]32`, the growth is -74.6% (active).
Next, `COc1ccc2c(c1)N=c1c-2cc2c(O)[nH]c(=S)n2c1=O`: -25.9% (active); `O=C(CSc1nnc(-c2ccc(-c3nc4ccccc4[nH]3)cc2)o1)Nc1ccc(Cl)cc1`: 54.8% (inactive).
In the case of `N/C(=N\c1nc2ccc([N+](=O)[O-])cc2s1)NC(=O)Nc1ccccc1Cl`, the growth was 0% (active).
Consider `Fc1ccc(N2CC(Cn3c(C(F)(F)F)cc4c(Cl)ncnc43)C2)c(F)c1`, for which the growth is -50.5% (active).
For the molecule `CC1=C(C(=O)OC(C)C)C(c2ccc(O)cc2)NC(=O)N1` (stereo not drawn), the growth was 103% (inactive).
Next, `Cc1nn(-c2ccccc2)c2nc(C)n(CC(=O)N/N=C/c3ccccc3O)c(=O)c12`: -23.3% (active); `O=CNc1cccc(-n2cnc3cc(-c4ccc(O)cc4)ccc32)c1`: 19.5% (inactive).
